Shown are actives, neighbours in structure and some others; about 10% of the full set was active somewhere.
G9a inh: qHTS Assay for Inhibitors of Histone Lysine Methyltransferase G9a; 8.8% of 350,000 active; G9a H3K9 monomethylation, AlphaScreen, 2 h; Histone-lysine N-methyltransferase EHMT2 (Homo sapiens), Q96KQ7; Potency, µM (doses to about 102 µM), for inactives: at the highest dose activity, negative = inhibition, hits mostly inhibitors; note: potency is the fitted concentration of half-maximal effect; % is set by controls: 0 for no effect and ±100 for the full control effect; nearly all actives have a fitted effect of over 75% in size
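Methyltransferase reactions run at room temperature for 2 h (20 nM enzyme, 500 nM biotin-H3K9 peptide, 20 uM SAM) after a 15 min compound preincubation; product detected by AlphaScreen beads and anti-H3K9me1 antibody.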
Six1-Eya2 inh: qHTS Assay for Inhibitors of the Six1/Eya2 Interaction; 0.56% of 360,000 active; AlphaScreen GST-Six1/His-Eya2 binding, biochemical; stronger effect = lower value; activity change, % (concentration not given with the values); in the data active = activity change below about -65%; inconclusive = mostly about -30% to -63%; note: % is set by controls: 0 for no effect and ±100 for the full control effect
Target sequence (O00167 whole entry, looked up): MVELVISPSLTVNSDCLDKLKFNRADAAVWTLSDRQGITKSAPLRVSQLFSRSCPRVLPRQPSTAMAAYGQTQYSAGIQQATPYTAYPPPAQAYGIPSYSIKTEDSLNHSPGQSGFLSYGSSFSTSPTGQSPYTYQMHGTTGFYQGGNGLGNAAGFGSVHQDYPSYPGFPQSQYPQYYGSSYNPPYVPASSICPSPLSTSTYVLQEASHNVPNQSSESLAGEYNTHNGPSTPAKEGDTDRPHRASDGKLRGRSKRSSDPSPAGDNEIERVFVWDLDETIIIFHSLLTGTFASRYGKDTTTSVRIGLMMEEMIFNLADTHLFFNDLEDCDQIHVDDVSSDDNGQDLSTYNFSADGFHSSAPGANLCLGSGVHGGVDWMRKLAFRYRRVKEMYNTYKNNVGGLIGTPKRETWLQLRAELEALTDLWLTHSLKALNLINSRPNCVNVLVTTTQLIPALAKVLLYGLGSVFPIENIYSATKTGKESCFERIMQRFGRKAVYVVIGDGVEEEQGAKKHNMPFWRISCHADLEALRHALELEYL
Target sequence (Q15475 whole entry, looked up): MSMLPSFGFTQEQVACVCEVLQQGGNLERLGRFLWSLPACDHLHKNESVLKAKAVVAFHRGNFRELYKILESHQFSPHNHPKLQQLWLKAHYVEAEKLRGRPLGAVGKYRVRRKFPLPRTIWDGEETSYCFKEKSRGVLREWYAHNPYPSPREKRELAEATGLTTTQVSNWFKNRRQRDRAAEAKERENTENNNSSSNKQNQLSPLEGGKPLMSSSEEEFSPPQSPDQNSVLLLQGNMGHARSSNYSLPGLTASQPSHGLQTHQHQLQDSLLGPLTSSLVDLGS
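GST-Six1 + His-Eya2 (5X stock: 250/500 nM); Tris pH 8.0, 300 mM NaCl, 0.05% BSA, 0.02% Tween 20; GSH donor/Ni acceptor beads; 1 h 37 °C dark; AlphaScreen readout.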
CtBP-E1A inh: qHTS Assay for Inhibitors of the CtBP/E1A Interaction; AID 651724, 2012; CtBP / adenovirus E1A interaction (AlphaScreen); 0.49% of 340,000 active; activity change, % (test concentration not listed); AlphaScreen GST-E1A/His-CtBP binding, 1536-well; stronger effect = lower value; in the data active = activity change below about -65%; inconclusive = mostly about -30% to -63%; note: % is set by controls: 0 for no effect and ±100 for the full control effect
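Protein mix (5X: 125 nM each GST-E1A, His-CtBP) was incubated with pinned compound 2 h at 37 deg C in dark, in 50 mM Tris pH 8.0 buffer with 300 mM NaCl. Glutathione donor and nickel acceptor beads followed; AlphaScreen signal read after 1 h.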
HP1b chromo inh: HTS for Inhibitors of HP1-beta Chromodomain Interactions with Methylated Histone Tails. AlphaScreen HP1-beta / biotin-H3K9me3 peptide binding. Potency, µM (doses to about 114 µM), for inactives: at the top dose activity change, negative = inhibition, most hits filed as inhibitors. 0.56% of 390,000 active; note: potency is the fitted concentration of half-maximal effect; nearly all actives have a fitted effect of over 70% in size
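Compound inhibition of the preformed complex between 50 nM HP1-beta and 50 nM biotinylated H3K9me3 peptide was read by AlphaScreen. Buffer was PBS pH 7.4 with 0.01% Tween-20. Incubations ran 30 min at room temperature, with 10 ug/mL donor/acceptor beads.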
JMJD2A Tudor inh: qHTS Assay for Inhibitors of JMJD2A-Tudor Domain; 4.4% of 390,000 active; AlphaScreen JMJD2A-Tudor / H3K4me3 peptide binding; Potency, µM (highest dose often 114 µM), for inactives: top-dose activity change, negative = inhibition, hits mostly inhibitors; Lysine-specific demethylase 4A (Homo sapiens), O75164; note: potency is the fitted concentration of half-maximal effect; % is set by controls: 0 for no effect and ±100 for the full control effect; nearly all actives have a fitted effect of over 50% in size
BAZ2B block: qHTS Assay for Inhibitors of BAZ2B. AID 504333, 2011. Potency, µM (highest dose often 114 µM), inactives show at the top dose activity change, negative = inhibition, most hits filed as inhibitors. Bromodomain adjacent to zinc finger domain protein 2B (Homo sapiens), Q9UIF8. 4.4% of 360,000 active. AlphaScreen BAZ2B-H3K14Ac peptide displacement; note: potency is the fitted concentration of half-maximal effect; % is set by controls: 0 for no effect and ±100 for the full control effect; nearly all actives have a fitted effect of over 60% in size
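AlphaScreen displacement of biotin-H3(5-23)K14Ac peptide (50 nM final) from BAZ2B (50 nM final) in PBS pH 7.4, 0.01% Tween-20; complex preformed 30 min RT, then compounds (top 110 uM) 30 min RT, beads 20 min dark.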
Numbers without * were called inactive; ? = inconclusive; nt = no result given; [ ] = another dose, or the depositor's remark. Unless noted, calls come from the whole dose curve; as a rule, active = well fitted inhibition curve with a large enough effect; inconclusive = small, poorly fitted or top-dose-only effect; inactive = no such curve, though single readings can be large or run the other way.

SMILES	G9a inh	Six1-Eya2 inh	CtBP-E1A inh	HP1b chromo inh	JMJD2A Tudor inh	BAZ2B block
O=C1C2C3C=CC(C3)C2C(=O)N1c1ncn[nH]1 (stereo unspecified)	?	-9	7	?	50µM*	?
COc1ccccc1NC(=O)CCN1CCC(C(N)=O)CC1	14%[59 µM]	nt	nt	69%	-6%	5%
CCCn1ccc2c(OCC(=O)Nc3ccc(OC)c(OC)c3)cccc2c1=O	-4%[59 µM]	nt	nt	11%	-13%	-14%
CCN1C(=O)/C(=C/C=C2/SCCN2C)SC1=S	8.9µM*	2	-11	-11%	9%[11.4 µM]	-19%[57.1 µM]
Cc1cccc(C)c1NC(=O)COC(=O)c1cccc2c1C(=O)c1ccccc1C2=O	?	2	-1	10%	-1%	-6%
Cc1ccc(-n2c(C)nnc2SCC(=O)NC2CCCC2)cc1	7%	-12	-2	1%	-6%	-11%
Cc1ccc(CNS(=O)(=O)c2ccc(CN3C(=O)c4cccnc4C3=O)cc2)o1	-6%[0.0925 µM]	-11	-17	22%	-11%	79µM*
COc1c2ccccc2nn1C(C)C	nt	-3	3	nt	nt	nt
OCC(O)C(O)C(O)C(O)C1NCCS1 (stereo unspecified)	50µM*	-4	6	?	-10%	21%
CCOC(=O)c1c(C)oc2c1cc(NS(=O)(=O)c1ccc(C)cc1)c1ccccc12	21%[59 µM]	nt	nt	20%	-7%	6%
CC1(C)CC(=O)c2cc(-c3nc(-c4ccc(Cl)cc4)cs3)c(=O)n(-c3ccc(F)cc3)c2C1	?	nt	nt	15%	-10%	6%
COc1ccc(OCC(=O)NNC(=S)NC(=O)C2CC2)cc1	20µM*	11	0	24%	-18%	-1%
CCN(CC)CCN(Cc1cc2ccc(C)cc2[nH]c1=O)C(=O)Nc1ccc(Cl)cc1	nt	0	5	18%	-25%	12%
COc1ccc(-c2csc(NCCc3nc4cc(Cl)c(N5CCCCC5)cc4n3CCOCCO)n2)cc1	nt	-10	-7	17%	-29%	nt
CN1CCc2c(sc(NC(=O)C3CCCN3S(=O)(=O)c3ccc(Cl)s3)c2C(N)=O)C1 (stereo unspecified)	45µM*	-1	-5	17%	-11%	-3%
CN(C)CCCN=Cc1c(O)n(Cc2ccccc2)c(=O)c2ccccc12	-63%[59 µM]	-19	-7	-20%	?	-17%
O=[N+]([O-])c1cc(-c2nc(-c3ccccc3)no2)ccc1N1CCOCC1	-42%[59 µM]	nt	nt	39%	-13%	-2%
C[C@H](CO)N1C[C@H](C)[C@@H](CN(C)S(=O)(=O)c2ccccc2)Oc2c(NS(=O)(=O)c3ccc(F)cc3)cccc2C1=O	nt	-9	nt	36%	-18%	nt
COc1ccc(-c2ccc(SCC(=O)c3cccs3)nn2)cc1OC	50µM*	?	?	5%	-14%	-23%
COc1ccc(C(=O)OCc2cc(=O)n3nc(C4CC4)sc3n2)cc1OC	42%[59 µM]	nt	nt	-1%	-7%	6%
O=C(O)c1cc(-c2ccccn2)n[nH]1	-48%	-9	-12	37%	-1%	45µM*
CCOc1ccc(-c2nc(=S)[nH][nH]2)cc1	1.4µM*	7	5	-19%	7.1µM*	-2%
COc1ccc2c(c1)CCc1sc(NC(=O)c3cccc(Br)c3)nc1-2	10µM*	nt	nt	-14%	?	0%
COCCN1C(=O)CCC1(C)c1nnnn1Cc1ccccc1 (stereo unspecified)	nt	-6	5	nt	nt	nt
CCC1=NN(C(=O)CCc2ccccc2)C(O)(C(F)(F)F)C1 (stereo unspecified)	25%[0.501 µM]	7	4	38%	6%	1%
SMILES	G9a inh	Six1-Eya2 inh	CtBP-E1A inh	HP1b chromo inh	JMJD2A Tudor inh	BAZ2B block
O=C(C1CCN(c2ncnc3c2nc2n3CCCCC2)CC1)N1CCN(c2cccc(Cl)c2)CC1	11%	-11	nt	38%	?	32µM*
COc1cccc(CNC(=O)[C@@H]2CCCN2C(=O)[C@H]2CCCCN2C(=O)c2cccs2)c1	nt	0	7	nt	nt	nt
CCOC(=O)c1c(NC(=O)c2cc3nc(-c4ccc(OC)cc4)cc(C(F)(F)F)n3n2)sc(C)c1C	-12%[59 µM]	nt	nt	24%	-26%	1%
CC(C)c1ccc(CNc2nc(-c3ccco3)nn2S(=O)(=O)c2ccc(F)cc2)cc1	-4%[59 µM]	nt	nt	52%	1%	-17%
O=C(CCNS(=O)(=O)c1ccc2[nH]c(=O)oc2c1)NCc1ccccc1	6%	-1	0	48%	-5%	-14%
NC(=O)N/N=C/c1c(Sc2nnnn2-c2ccccc2)nc2ccccn2c1=O	50µM*	-1	nt	44%	-1%	2%
COc1ccccc1N1CCN(C/C=C/c2ccc(N(C)C)cc2)CC1	?	nt	nt	nt	nt	40µM*
COc1ccc(N(CC(=O)NN=C2CCCC2)S(=O)(=O)c2ccccc2)cc1Cl	30%[59 µM]	2	-5	24%	5%	12%
COc1ccccc1N1CCN(CCN(C(=O)c2ccc(I)cc2)c2ccccn2)CC1	21µM*	nt	nt	nt	nt	nt
COc1ccc(OC)c(CNc2ccc([N+](=O)[O-])cc2C)c1	?	-19	-18	?	28µM*	?
CSCC[C@H](NC(=O)c1ccc(Cl)c(S(=O)(=O)N2CCCC2)c1)c1nc2ccccc2[nH]1	35µM*	-28	-10	5%	-26%	?
NS(=O)(=O)c1ccc(CNC(=O)c2cc(-c3ccccn3)nc3ccc(Cl)cc23)cc1	?	-4	0	-10%	-21%	1%
CCCN(CCO)Cc1ccc2ccccc2c1	-11%	0	2	29%	-6%	7%
